# Source: PubChem (The Scripps Research Institute Molecular Screening Center)
# ssDAF12 agonist – S. stercoralis DAF-12 nuclear receptor activators, primary screen, cell-based, luminescence, HEK293, GRIP1 co-expression, lit1-tk-luc; 370,000 tested, 1% active; Nuclear hormone receptor DAF-12 (Strongyloides stercoralis); HEK293 ssDAF-12/GRIP1 lit1-tk-luc reporter; % of 3 µM dafachronic acid response; activation, % at 6.8 µM;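 active = activation above the mean over all tested compounds plus 3 SD, cut at about 0.9% in these data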;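 also: 0% = DMSO-only wells and 100% = 3 µM delta7-dafachronic acid wells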
# hgDAF12 agonist – H. glycines DAF-12 receptor agonists, primary screen, cell-based, luminescence, HEK293, GAL4 fusion, UAS-luciferase; Nuclear hormone receptor DAF-12 (Heterodera glycines), GAL4 fusion; HEK293 GAL4-hgDAF12 UAS-luciferase reporter, agonist luminescence; normalized to butyrate control; activation, % at 6.8 µM; 370,000 tested, 1.8% active; AID 687014, 2013;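 active = activation above a cutoff set at the mean of all screened compounds plus 3 SD, cut at about 10% in these data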;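 also: 0% = DMSO wells and 100% = sodium butyrate wells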
# hcDAF12 agonist – H. contortus DAF-12 nuclear receptor activators, primary screen, cell-based, luminescence, HEK293, lit1-tk-luc reporter. HEK293 hcDAF-12 lit1-tk-luc reporter; 0% DMSO, 100% Δ7-dafachronic acid. AID 652067, 2013. 370,000 tested, 1.4% active. activation, % at 6.8 µM;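 active = activation above the mean of all tested compounds plus 3 SD, cut at about 5.5% in these data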;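 also: 100% = response to 3 µM Δ7-dafachronic acid high control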
# DAX1 inh-1 – DAX1 (NR0B1) inhibitors on StAR promoter, primary screen, cell-based, luminescence, SF-1 (NR5A1), full-length DAX-1 | HEK293T StAR-luciferase reporter, SF-1/DAX-1 repression relief | inhibition, % at 6.8 µM | 370,000 tested, 1.1% active | AID 652010, 2013;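 active = inhibition above the mean over all tested compounds plus 3 SD, cut at about 3.6% in these data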;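 also: 0% = DAX-1 cells with DMSO and 100% = cells lacking DAX-1 with DMSO; higher inhibition means more luminescence from relief of DAX-1 repression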
# GAA850 FXN act – FXN promoter activators, primary screen, cell-based, luciferase luminescence, HEK293 lucGAA850; HEK293 lucGAA850 FXN promoter luciferase reporter, 24 h; percent of 10 µM SAHA response; activation, % at 6 µM; 360,000 tested, 0.56% active;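 active = activation above the average of all compounds screened plus 3 SD, cutoff fixed separately per campaign, cut at about 7.5% in these data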;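 also: 0% = DMSO wells and 100% = 10 µM SAHA wells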
# DAX1 inh-2 – DAX1 (NR0B1) inhibitors, primary screen, cell-based, HEK293, Gal4-DAX1, luciferase luminescence; Nuclear receptor subfamily 0 group B member 1 (Homo sapiens), P51843; HEK293 Gal4-DAX1 luciferase reporter; inhibition, % at 6.75 µM; 340,000 tested, 0.99% active; AID 504766, 2011;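 active = inhibition above the mean over all tested compounds plus 3 SD, cut at about 4.2% in these data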;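 also: 0% = DAX1-transfected cells with DMSO and 100% = empty-vector control cells with DMSO; inhibition shows as a rise in luminescence from relieved DAX1 repression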
# Target sequence (P51843 207-470 limits assumed): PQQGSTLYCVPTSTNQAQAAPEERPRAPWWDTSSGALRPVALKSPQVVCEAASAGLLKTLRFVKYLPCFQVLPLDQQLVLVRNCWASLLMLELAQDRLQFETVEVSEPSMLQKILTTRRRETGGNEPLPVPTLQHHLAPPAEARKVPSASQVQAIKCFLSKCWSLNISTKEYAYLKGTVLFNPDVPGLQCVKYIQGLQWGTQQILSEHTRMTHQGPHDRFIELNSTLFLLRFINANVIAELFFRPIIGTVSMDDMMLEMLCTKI
# LXRb hcDAF ctr – LXR agonists, Gal4 luciferase reporter, confirmation, counter-screen for hcDAF-12 agonist project, cell-based, luminescence, HEK293, H. contortus campaign; activation, % at 6.8 µM; AID 743027, 2013; HEK293 Gal4-LXR tk-luc reporter, 24 h; normalized: DMSO 0%, positive control 100%; 3,400 tested, under 10 active; shares compounds with hcDAF12 agonist;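 active = mean percent activation of the reporter above a cutoff set as the average over tested compounds plus their standard deviation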
# Target sequence (P55055 whole entry, looked up, the tested form may be a part): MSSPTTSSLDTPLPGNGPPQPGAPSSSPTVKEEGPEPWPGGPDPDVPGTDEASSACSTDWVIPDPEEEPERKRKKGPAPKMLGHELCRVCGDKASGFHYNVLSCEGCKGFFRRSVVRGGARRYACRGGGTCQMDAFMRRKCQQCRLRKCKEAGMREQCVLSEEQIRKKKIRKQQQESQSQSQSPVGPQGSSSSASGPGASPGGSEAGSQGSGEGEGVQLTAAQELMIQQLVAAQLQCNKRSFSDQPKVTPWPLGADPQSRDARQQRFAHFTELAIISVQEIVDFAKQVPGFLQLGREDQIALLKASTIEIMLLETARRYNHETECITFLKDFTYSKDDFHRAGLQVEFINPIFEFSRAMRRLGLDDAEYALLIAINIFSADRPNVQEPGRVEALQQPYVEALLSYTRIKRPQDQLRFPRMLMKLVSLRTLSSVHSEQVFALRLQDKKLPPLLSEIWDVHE
# hcDAF12 conf – H. contortus DAF-12 receptor agonists, confirmation, cell-based, luminescence, HEK293, lit1-tk-luc, triplicate | shares compounds with hcDAF12 agonist | HEK293 hcDAF-12 lit1-tk-luc reporter; % of Δ7-dafachronic acid response | activation, % at 6.8 µM | 3,400 tested, 61% active;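 active = mean activation across triplicate tests above the threshold derived from the earlier primary screen, cut at about 5.5% in these data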;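 also: 0% = DMSO only wells and 100% = 3 µM Δ7-dafachronic acid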
# Numbers without * were called inactive; nt = no result shown. Hits are enriched below; roughly 4.5% of the tested compounds scored in any of these assays.
SMILES,ssDAF12 agonist,hgDAF12 agonist,hcDAF12 agonist,DAX1 inh-1,GAA850 FXN act,DAX1 inh-2,LXRb hcDAF ctr,hcDAF12 conf
C[C@@H]1CC(=O)NN=C1c1ccc(NN=C(C#N)C#N)cc1,-0.8,-0.1,-2.0,-0.5,nt,nt,nt,nt
CC(=O)Nc1ccc(C(/C=C/c2ccccc2)Cc2ccccc2)cc1 (configuration not stated),-1.4,2.9,-2.1,-0.9,nt,nt,nt,nt
Cc1ccoc1C(=O)Nc1ccc2ccccc2c1,0.4,12.2*,17.1*,1.4,-1.4,-1.8,2.0,14.3*
Clc1ccccc1-c1cc2nc(NCCCn3ccnc3)ccn2n1,-0.4,8.2,7.2*,1.4,3.7,nt,0.5,3.3
Cc1cc2c(s1)c1cnn(Cc3c(Cl)ccc(C)c3F)c(=O)c1n2C,-1.4,-4.0,-1.6,nt,nt,nt,nt,nt
Cc1ccc(Nc2nc(N/N=C/c3c[nH]c4ccccc34)nc(N3CCOCC3)n2)cc1,1.1*,1.1,7.5*,0.3,1.9,-0.7,-0.5,-1.3
C/C(=N\Nc1nc2ccccc2[nH]1)c1ccccn1,-1.6,-5.6,-4.3,-2.0,-9.3,-3.0,nt,nt
COc1ccc(C2CC(c3cccs3)=Nc3ccccc3S2)cc1 (configuration not stated),0.3,7.8,8.6*,0.5,2.5,2.4,0.2,4.0
CCCCOC(=O)c1nnc(-c2ccc(Cl)cc2)o1,-1.4,2.0,0.0,0.5,0.9,0.4,nt,nt
Cc1cc(N)n(-c2ccc(C)c(C)c2)n1,0.2,8.2,7.1*,1.2,5.1,0.9,0.2,4.8
CCN(CC)CCN1C(=O)c2cccc3cc(N)cc(c23)C1=O,-0.1,-0.1,7.6*,-0.3,-4.1,-1.5,-0.3,4.8
O=C(Nc1cccnc1Cl)c1cc2ccccc2o1,2.8*,12.3*,9.3*,2.8,5.3,4.2*,1.4,5.5
CS(=O)(=O)c1ccc(Sc2nc3ccccc3s2)c([N+](=O)[O-])c1,nt,nt,nt,nt,-17.1,-5.1,nt,nt
CC(C)Cc1ccc(C(=O)NCCOc2ccccc2)o1,0.1,8.9,9.9*,2.9,1.1,-0.3,1.5,7.4*
O=C(NC1CCCCCC1)c1ccc(N2CCCC2=O)cc1,-0.4,11.2*,6.7*,2.3,2.6,2.4,0.3,2.5
Oc1c(Cl)cccc1C=Nc1cc(C(F)(F)F)ccc1N1CCCC1,-0.7,0.0,1.5,-0.3,4.2,0.3,nt,nt
CCOc1ccccc1-c1cc(NC)ncn1,-0.5,-1.9,-1.6,0.0,-0.3,nt,nt,nt
CCOc1cc(C(=O)N/N=C/c2cn(-c3ccccc3)nc2-c2cc3ccccc3o2)cc(OCC)c1OCC,-0.2,8.9,7.9*,1.9,5.2,2.9,0.7,5.8*
c1ccc(-n2nnc3c(N4CCOCC4)ncnc32)cc1,0.1,7.0,7.2*,2.1,-2.8,-2.3,1.3,6.3*
O=c1[nH]c2cc3c(cc2cc1CN(Cc1ccccc1)Cc1nnnn1Cc1ccco1)OCCO3,0.2,4.6,8.3*,1.4,0.8,-1.2,-0.5,-1.3
O=C(C[n+]1ccc(C(=O)N/N=C/c2ccc(OCc3ccccc3)cc2)cc1)c1ccccc1,0.1,4.6,7.5*,-0.2,3.5,0.5,0.0,1.5
O=C1c2ccccc2C(=O)N1Cc1ccco1,-1.2,-3.1,-0.5,0.4,0.6,0.7,nt,nt
C/C(=N\N=C(/N)c1nonc1N)c1ccc2c(c1)OCO2,0.3,10.8*,7.1*,3.5,3.5,1.3,1.6,5.1
Cc1c(C(=O)NCC2CCCO2)oc2ccccc12 (configuration not stated),-0.4,7.0,1.1,1.7,2.2,0.5,nt,nt
O=C(C1CCN(c2cncnc2)CC1)N1CCCC1,-0.9,1.9,-0.4,0.6,nt,nt,nt,nt
SMILES,ssDAF12 agonist,hgDAF12 agonist,hcDAF12 agonist,DAX1 inh-1,GAA850 FXN act,DAX1 inh-2,LXRb hcDAF ctr,hcDAF12 conf
CN1c2ccsc2/C(=N/Nc2ccc(F)cc2)CS1(=O)=O,4.7*,9.4,7.1*,1.6,4.6,5.9*,0.6,9.1*
NC(=O)C1CCN(c2nc(-c3ccc(N)cc3)cs2)CC1,-1.2,2.1,0.3,nt,nt,nt,nt,nt
Cc1ccc2[nH]c(=O)c(C(c3nnnn3C3CCCC3)N3CCCc4ccccc43)cc2c1 (configuration not stated),-0.3,2.3,6.7*,1.2,0.1,-0.5,0.0,3.6
Cc1ccc(S(=O)(=O)C2CCN(c3nc(-c4cccs4)nc4ccccc34)CC2)cc1,-1.7,-0.3,-2.0,nt,nt,nt,nt,nt
c1cncc(-c2nc(-c3ccc4c(c3)OCO4)cs2)c1,0.2,12.5*,6.8*,2.2,3.8,0.7,0.9,4.6
CC(OC(=O)/C=C/c1cccc(F)c1)C(=O)NC1CCCCC1C (configuration not stated),-1.1,-1.6,-0.5,-0.7,0.7,0.4,nt,nt
O=C(NCc1ccccc1)[C@H]1CCCN1C(=O)[C@H]1CCCN1C(=O)c1ccc(F)c(F)c1,0.3,0.8,-2.1,0.1,nt,nt,nt,nt
COc1ccc(N=Nc2ccc3ccccc3c2)c(O)c1,0.4,4.6,8.1*,1.2,2.2,3.8,1.9,12.4*
CC(C)(C)c1ccc(C2(C)NC(=O)NC2=O)cc1 (configuration not stated),-0.8,0.6,8.7*,-0.4,-0.9,2.1,-0.2,2.1
CCC(=O)Nc1ccc(/C(C)=N/NC(=O)c2c(Br)c(C)nn2C)cc1,-0.7,0.1,-0.1,0.3,0.6,0.7,nt,nt
O=C(/C=C/c1ccc(Cl)c(Cl)c1)Nc1cccnc1,-1.4,4.1,-2.3,0.9,1.3,2.0,nt,nt
COC(=O)c1ccc(CSc2nnc(C)n2N)o1,-0.5,0.3,14.9*,0.0,2.2,1.0,-0.2,-1.4
